Laboratory results: the supplement of paper PMC6555819

What was measured:
Experiment in all cases: PBM binding z-score (relative to random genomic background probes); higher = stronger binding; sequences stand for … in GC…GCGATTGACAGCGTAGAATGAAGG
[1] = tested on: RARb homodimer (NR concentration 270 nM)
Summary of the method: (§1)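 Ligand-free nuclear receptor dimers were bound for 1 h to custom Agilent 4×180K protein-binding microarrays. Detection used antibodies against each partner (one per run). Binding z-scores rest on regression-normalized fluorescence, with random background probes as the reference.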

[2] = tested on: RARg:RXRa (NR concentration 270 nM, RXRa partner concentration 90 nM)
Summary of the method: as §1

[3] = tested on: RARg homodimer (NR concentration 270 nM)
Summary of the method: as §1

[4] = tested on: RXRa DBDmut IVT, anti-RXR (DBD mutation: RXRa K156A/R161A, NR concentration 90 nM)
Summary of the method: as §1

[5] = tested on: RXRa homodimer (NR concentration 180 nM)
Summary of the method: as §1

[6] = tested on: THRa:RXRa (NR concentration 90 nM, RXRa partner concentration 90 nM)
Summary of the method: as §1

[7] = tested on: THRa homodimer (NR concentration 90 nM)
Summary of the method: as §1

[8] = tested on: VDR homodimer (NR concentration 270 nM)
Summary of the method: as §1

Sequence	PBM binding z-score [1]	PBM binding z-score [2]	PBM binding z-score [3]	PBM binding z-score [4]	PBM binding z-score [5]	PBM binding z-score [6]	PBM binding z-score [7]	PBM binding z-score [8]
GCTGCTAGGTCAGGTTGGTCAGCCAACGGGTACG	2.66	2.78	3.65	0.121	0.819	1.61	0.269	0.768
CCTACTGGGCCAAAAAGGTCATTTATGCCGATAA	4.03	4.11	3.43	0.766	4.35	2.85	0.395	2.46
TCATATAGGTAATGGTGAAAGTCGAACGATATGA	-0.191	0.377	0.547	0.843	0.587	-0.0618	-0.634	-0.582
AATACCGGGTCACTAGGCCAGAGTAGGTACGAAT	2.74	4.17	3.95	1.2	4.15	3.08	0.928	1.22
CAAACTATGTCAAGAGGTCAAAGTCCGCTTCCCG	4.59	5.95	5.29	2.09	6.87	3.65	1.79	4.22
ATATGTAGGTTACATCCGCGTCATTCAGGCTATG	0.571	0.929	1.09	0.366	0.901	0.526	0.124	0.163
GCTAGCAGGCCATTTGTGTCACTCAATGACGGGC	-0.0499	-0.217	0.011	0.131	-0.25	-0.583	-0.967	-0.895
ATATGTAGGTTATATCCGGGTCATTCAGGCTATG	2.73	3.85	1.81	1.22	2.84	3.82	2.73	3.33
GGAACGAGGGCAGGTTGATAGCAGAGTTTGATGG	1.3	0.763	1.26	0.971	0.496	0.552	0.392	1.16
ACGAGCAGGCCAAGTTTGGGTCACTCAAACAAAG	2.28	2.29	1.45	-0.315	0.708	2.59	1.04	0.234
TCATATCGGTAATACAGGTGAAAGTCGGCATCTA	0.531	0.354	0.441	1.09	0.783	0.59	0.42	0.435
TGAGACAGGTGAAGGTAACTCAGGTACGCAGTCG	0.449	0.201	0.61	-1.52	0.312	1.18	-0.173	-0.0182
CGTCCAAGGTCAAAGGTCAGTGATGAGATGACGG	5.76	8.67	7.8	3.72	10.1	4.87	3.03	4.03
GGAACGAGGGCAAAGTTGATTGCATCTGTCGACG	1.13	1.89	1.34	2.7	1.76	1.36	-0.0538	1.55
ACTAGTTGGTCAGCTGAGGTCACAAACAATTCGG	4.02	3.8	3.86	0.835	3.71	5.04	4.45	3.58
AGTCAAAGTACAGGACGAGGTAACGTAAAGCACG	0.274	0.526	0.919	-0.155	0.598	1.39	0.878	-0.0315
CGTCGAAGTTCAACTAAGGTAACGTAAAGCACGC	2.89	3.53	3.67	3.86	2.69	4.97	2.11	2.88
ATACCAAGGTGATGGTGAGGTCGTTGATACTAAC	1.83	1.84	0.644	0.506	1.11	3.24	2.44	2.63
ACAGACAGGTGAGTGAAGGTACCTCAGCTGGACG	-0.44	-0.0299	0.22	-0.86	-0.0741	0.291	-0.575	-0.908
TGAATGAGGTTAAAGATCATGGAACGTGGCGTCG	0.734	2.46	1.32	0.839	4.34	2.79	0.35	0.314
ATATGTAGGTTATCGGGTCATCCAGTTTGCGCAT	3.46	3.7	2.8	1.33	3.78	3.68	3.07	3.89
CAAACTAGGTCAAAGGTCAATGTCGAGCCAACCA	5.2	8.62	7.28	3.16	9.99	4.71	1.71	3.03
CCTAGGTGGTCAAGGTCACACACGCTATAGGTAC	4.16	4.81	4.61	1.79	4.66	4.09	4.01	3.06
ATCTCTAGCTAAGACTCAGTTCAGTGAAGAACGC	0.502	0.00118	-0.132	0.313	0.0167	0.338	0.471	1.11
CCTACTGGGCCATTCAGAGGTCATTGAGCATATG	4.08	4.6	3.1	0.996	3.54	3.27	1.22	3.44
GCTAGCAGGCCATTTGGGTCACTCTATGACGGGC	1.56	0.776	0.994	-0.157	0.463	1.4	0.526	0.578
CTCGAAAGGTCGTGCTCAGGTGAGGATACCAAAC	2.88	5.12	3.74	2.24	4.62	4.22	2.06	0.965
CGTCCAAGGTCAAGGTCAGTGACAGAGACTCGAA	5.06	6.76	7.62	3.72	6.77	4.35	3.7	3.35
GGAACGAGGGCATTCGAGTTGATAGCTTGGCGAT	0.679	1.02	1.33	3.13	0.592	3.17	-0.698	3.03
